The panel holds about 79,000 compounds, 15% with a hit somewhere; the sample as a whole holds those more often. Values without a mark were called inactive. Calls of active or inactive are those of the source. Cut-off read from the data, not from the text of the source: active = growth inhibition above about 70%; inactive = the rest.
Columns and labels:
[1] = NCI Yeast Anticancer Drug Screen. Data for the rad50 strain (AID 155);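 note: 0% = growth of vehicle-only cultures of the same strain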; details: S. cerevisiae rad50 strain growth inhibition, hits give high values
How it was run: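 Relative growth inhibition (compound vs vehicle) was measured in yeast with a defined repair-gene alteration.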

[2] = NCI Yeast Anticancer Drug Screen. Data for the mec2-1 strain (AID 157); details: S. cerevisiae mec2-1 strain, hits give high values
How it was run: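 mec2-1 yeast strain, carrying an alteration in DNA damage repair or cell cycle control, was exposed to compounds; growth inhibition was measured relative to vehicle-treated controls.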

[3] = NCI Yeast Anticancer Drug Screen. Data for the sgs1 mgt1 strain (AID 161);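 note: 0% = growth of cultures given vehicle only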; details: S. cerevisiae sgs1 mgt1 strain, hits give high values
How it was run: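 Yeast cells carrying a defined DNA-repair defect were exposed to test compounds. Growth inhibition was measured relative to vehicle-treated controls.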

[4] = NCI Yeast Anticancer Drug Screen. Data for the bub3 strain (AID 167); details: S. cerevisiae bub3 mutant strain, hits give high values
How it was run: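 Screening used yeast with an engineered genetic alteration affecting cell cycle control. Compound-exposed cultures were compared with vehicle cultures, and reduced growth was taken as inhibition.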

[5] = NCI Yeast Anticancer Drug Screen. Data for the mlh1 rad18 strain (AID 175); details: S. cerevisiae mlh1 rad18 strain growth inhibition, hits give high values
How it was run: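 Growth inhibition of the yeast strain was measured after compound exposure and expressed relative to vehicle-treated controls. The strain carries defined defects in DNA damage repair.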

[6] = NCI Yeast Anticancer Drug Screen. Data for the cln2 rad14 strain (AID 165);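 note: 0% = growth equal to vehicle treated cultures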; details: S. cerevisiae cln2 rad14 strain, hits give high values
How it was run: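 Yeast carrying cln2 and rad14 alterations (cell cycle control and DNA damage repair) were exposed to compounds. Growth inhibition was measured against vehicle-treated controls.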

[7] = at 5.0 µM (retest, dose inferred, filed as 0.5)
[8] = at 50.0 µM (retest, dose inferred, filed as 5.0)

Compound	growth inhibition [1, 7]	growth inhibition [1, 8]	growth inhibition ([1]; at 50.0 µM)	growth inhibition [2, 7]	growth inhibition [2, 8]	growth inhibition ([2]; at 50.0 µM)	growth inhibition [3, 7]	growth inhibition [3, 8]	growth inhibition ([3]; at 50.0 µM)	growth inhibition [4, 7]	growth inhibition [4, 8]	growth inhibition ([4]; at 50.0 µM)	growth inhibition [5, 7]	growth inhibition [5, 8]	growth inhibition ([5]; at 50.0 µM)	growth inhibition [6, 7]	growth inhibition [6, 8]	growth inhibition ([6]; at 50.0 µM)
CCOC(=O)C(Cc1cc(I)c(Oc2ccc(OC)cc2)c(I)c1)NC(C)=O (stereo unspecified)	36%	92% (active)	86.8% (active)	28%	96% (active)	83.2% (active)	41%	97% (active)	69%	39%	96% (active)	87.9% (active)	38%	95% (active)	87.8% (active)			
COc1c(O)ccc2c1CN1CCc3cc4c(cc3C1C2)OCO4 (stereo unspecified)	18%	50%	65.9%	9%	21%	21.4%	9%	65%	49.2%				11%	35%	72.2% (active)	15%	22%	-16.2%
Cc1ncc(CO)c(C=NCCCCCCN=Cc2c(CO)cnc(C)c2[O-])c1[O-].[Cu+2]	-2%	-1%	3.9%	-3%	1%	-20.4%	-4%	-5%	-5.85%	-3%	-1%	25.9%	-2%	0%	25.4%			
CC(=O)OCC1OC(OC2CCCc3c(O)c4c(c(O)c32)C(=O)c2ccccc2C4=O)C(OC(C)=O)C(OC(C)=O)C1OC(C)=O (stereo unspecified)	32%	96% (active)	97.6% (active)	-8%	98% (active)	99.5% (active)	16%	98% (active)	98.8% (active)				19%	97% (active)	82.1% (active)	2%	96% (active)	28.9%
Cc1cccc(Cc2ccc(Cl)cc2)c1O	4%	99% (active)	99.3% (active)	-1%	100% (active)	99.5% (active)	5%	99% (active)	99.5% (active)	-6%	99% (active)	99.2% (active)	-2%	99% (active)	99% (active)	-10%	99% (active)	99.3% (active)
Clc1nc2ccccc2nc1N1CCCCCC1	0%	90% (active)	-17.5%	2%	96% (active)	-7.05%	1%	72% (active)	25.6%	9%	93% (active)	76% (active)	2%	85% (active)	5.2%	-5%	74% (active)	-21.4%
O=C(CCCCOCCCCC(=O)OCC1CCCO1)OCC1CCCO1 (stereo unspecified)	-1%	-2%	9.1%	0%	2%	16.9%	-91%	4%	45%	-4%	-3%	13.5%	-1%	-12%	18.1%	2%	-9%	10.3%
C=CC(=C)OC	0%	14%	10.4%	-8%	0%	20.3%	-2%	1%	19.1%	2%	-2%	39%	2%	4%	7.5%			
COC12C=CC(CC1)c1c2c(O)c2ccncc2c1O (stereo unspecified)	9%	89% (active)	58.1%	-3%	81% (active)	56.7%	4%	87% (active)	70%				-3%	86% (active)	64.8%	-3%	68%	55.9%
COc1ccc(S(=O)(=O)O)cc1-n1nc(C(=O)Nc2ccccc2)n[n+]1-c1cc(S(=O)(=O)[O-])ccc1OC	2%	9%	19.1%	1%	3%	39.8%	10%	4%	22%	-3%	2%	-10.6%	1%	-61%	63.9%	0%	2%	0.4%
CN(NC(=O)/C(=C/c1cc(Cl)cc(Cl)c1O)NC(=O)c1ccccc1)c1cnn(-c2ccccc2)c(=O)c1Cl	15%	43%	52.9%	3%	36%	39.2%	-4%	45%	59.1%				-7%	62%	67%	-6%	47%	55.6%
Cc1ccc(S(=O)(=O)NCCCOS(=O)(=O)c2ccc(C)cc2)cc1	20%	46%	22.8%	16%	33%	0.15%	34%	65%	28.9%	37%	66%	29.4%	15%	53%	45.9%	34%	63%	29.9%
CNC(=S)N(C)C(=S)Nn1c(=O)c(C)nn(C)c1=S	-24%	59%	70.8% (active)	-23%	96% (active)	79.7% (active)	-19%	50%	87% (active)	-18%	77% (active)	78.4% (active)	-27%	97% (active)	72.5% (active)			
CC(C)(C)c1ccc(C(C)(C)C)cc1	1%	3%	-10.7%	-5%	-4%	6.55%	1%	-9%	-20.4%	5%	13%	3%	-2%	1%	1.55%			
CCOC(=O)CC1=NC(=Nc2cc(Cl)ccc2Cl)SC1	21%	66%	64.5%	23%	56%	40.8%	22%	69%	79.6% (active)				38%	75% (active)	66.5%	24%	30%	25.7%
Cc1c2ccncc2cc2c1sc1ccncc12	97% (active)	97% (active)	91.2% (active)	95% (active)	97% (active)	93% (active)	94% (active)	99% (active)	91.2% (active)				96% (active)	97% (active)	89.3% (active)	87% (active)	98% (active)	90.5% (active)
COc1ccc(C2NCc3c(sc4c3CCCC4)-n3cccc32)cc1 (stereo unspecified)	-4%	43%	57.1%	-2%	31%	11.8%	-13%	84% (active)	93.2% (active)	0%	54%	18.7%	-7%	87% (active)	77% (active)	-5%	53%	57.9%
CN(C)CC(O)c1cc(-c2ccc(Cl)cc2)nc2c(Cl)cc(Cl)cc12 (stereo unspecified)	11%	99% (active)	99.2% (active)	12%	99% (active)	99.4% (active)	41%	99% (active)	99.5% (active)				46%	99% (active)	99.4% (active)	9%	97% (active)	99.3% (active)
CSC(C=P(c1ccccc1)(c1ccccc1)c1ccccc1)=Nc1ccccc1	58%	98% (active)	96.8% (active)	22%	96% (active)	99% (active)	23%	98% (active)	95.5% (active)	16%	97% (active)	98.2% (active)	15%	97% (active)	95.7% (active)	3%	97% (active)	98.3% (active)
